A selection: hits, their analogues and other compounds. The true share with any hit is near 19%.
DT40 TDP1 CPT: DT40-hTDP1 cell growth loss with CPT; chicken DT40 Tdp1-/-;hTDP1 cells + 20 nM CPT, ATP luminescence, 48 h; Potency, µM (highest dose often 46.2 µM), without a hit: at the highest dose activity change, negative = growth inhibition, hits mostly inhibitors; 420,000 compounds, 12% hits; AID 686979; also: potency is read from the fitted curve at half-maximal effect; nearly all actives have a fitted effect of over 55% in size
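Cell growth measured by CellTiter-Glo luminescence after a minimum 48 h, 37 C compound exposure with 20 nM CPT in Tdp1-knockout DT40 cells stably expressing hTDP1, seeded 400/well; qHTS titration format.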
HT1080-NT tox: kills 2HG-producing HT-1080-NT fibrosarcoma cells; 360,000 compounds, 1.6% hits; HT-1080-NT fibrosarcoma viability, CellTiter-Glo ATP luminescence, 48 h; Potency, µM (top dose mostly 46.1 µM), for the others: at the top dose activity, negative = less viability, usual class: cytotoxic;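 also: NT is the 2HG producing partner of a matched IDH1 knockdown line; potency is read from the fitted curve at half-maximal effect; 0% = DMSO-treated cells and -100% = media-only wells without cells; nearly all actives have a fitted effect of over 55% in size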
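750 cells/well, RPMI + 5% FBS; 2 h settle, compound pin-transfer, 48 h at 37 degrees C. CellTiter-Glo 10 min RT, luminescence. Normalized to DMSO and media-only wells.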
IL-1B inflam inh: blocks inflammasome-driven IL-1 beta release; THP-1 LPS/ATP IL-1B secretion, AlphaLISA, 16 h; stronger effect = lower value; activity change, % at 57.5 µM; 360,000 compounds, 4.7% hits; in the data active = activity change below about -50%; inconclusive = mostly about -30% to -49%
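THP-1 cells pretreated 1 hr with compounds (up to 57.5 uM final), then stimulated with LPS (250 ng/mL final) plus ATP (1.25 mM final); secreted IL-1B measured by AlphaLISA after 16 hr, decreased signal indicating inhibition.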
ELG1 repair inh: ELG1-dependent DNA repair inhibition. 330,000 compounds, 2.3% hits. Potency, µM (doses to about 46.1 µM), inactives show at the highest dose activity change, negative = inhibition, most hits filed as inhibitors. AID 504467. HEK293T ELG1-luciferase reporter, luminescence, 16 h; DNA damage induced by 5-fluorouridine; also: potency is read from the fitted curve at half-maximal effect; nearly all actives have a fitted effect of over 55% in size
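DMSO vehicle served as the neutral condition. Each well held 2,000 cells given 5-fluorouridine plus compound; after 16 hr at 37 °C/5% CO2, ONE-Glo was added and luciferase measured 30 min later.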
TDP1 cell noCPT: qHTS for Inhibitors of human tyrosyl-DNA phosphodiesterase 1 (TDP1): qHTS in cells in absence of CPT | DT40 Tdp1-/- hTDP1 cells, no CPT, ATP luminescence, 48 h | Potency, µM (top dose mostly 46.2 µM), inactives show at the highest dose activity change, negative = growth inhibition, hits mostly inhibitors | 420,000 compounds, 15% hits; also: potency is read from the fitted curve at half-maximal effect; nearly all actives have a fitted effect of over 55% in size
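Luminescent ATP content (CellTiter-Glo) served as the growth readout. Knockout chicken DT40 cells expressing human TDP1 were exposed to compounds without camptothecin for a minimum 48 hr at 37 °C.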
HT1080 IDH1KD tx: kills HT-1080 cells with IDH1 knockdown. HT-1080 IDH1 knockdown viability, ATP luminescence, 48 h. Potency, µM (highest dose often 46.1 µM), without a hit: at the top dose activity, negative = toxicity, actives largely listed as cytotoxic. 360,000 compounds, 2% hits. AID 686971;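 also: potency is read from the fitted curve at half-maximal effect; 0% = DMSO wells and -100% = cell-free medium wells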
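Assay cells: HT-1080 with IDH1 knockdown, 750 per well, RPMI/5% FBS. Exposure: 48 h at 37 °C following 2 h pre-incubation. Read: CellTiter-Glo luminescence; fitted concentration-response, curve class assigned.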
* marks the source's active call; other numbers are inactive results; ? = inconclusive; / = no result shown. Unless noted, calls follow the shape of the dose curve; as a rule, active = well fitted curve in the direction sought with a large enough effect; inconclusive = small, poorly fitted or top-dose-only effect, or another doubt; inactive = no such curve, though single readings can be large; an effect the other way counts as inactive or inconclusive. Unless noted, % is scaled to controls: 0 for no effect and ±100 for the full control effect.

SMILES | DT40 TDP1 CPT | HT1080-NT tox | IL-1B inflam inh | ELG1 repair inh | TDP1 cell noCPT | HT1080 IDH1KD tx
CCN(CC)S(=O)(=O)c1ccc(NC(=O)C2c3ccccc3Oc3ccccc32)cc1 | 23.1µM* | -16.8% | 9.2 | 10.3% | 16.4µM* | -19.8%
C#CCNC(=O)C[C@@H]1C[C@@]2(C(=O)OC)CC(C)(C)CC=C2N(CCCCCCCC)C1=O | ? | ? | -14.7 | / | 16.4µM* | ?
O=Cc1ccc(-n2nncc2-c2ccc([N+](=O)[O-])cc2)cc1 | -18.3% | -5.1% | 12.4 | -2.9% | ? | 6.3%
Cc1ccc(NC(=S)N/N=C/c2ccc(Cl)c([N+](=O)[O-])c2)cc1 | 10.0% | -4.2% | 19.7 | 6.4% | -5.7% | -4.5%
Cc1cc(/C=N/NC(=O)c2cccs2)c(C)n1-c1ccccc1 | 16.4µM* | ? | -4.9 | ? | 13µM* | ?
COc1ccc(NC(=O)C2CCN(S(=O)(=O)c3c(C)noc3/C=C/c3ccc(C)cc3)CC2)cc1Cl | -11.3% | / | / | / | -22.7% | /
CC(=O)C[n+]1cccc2cc(Cl)ccc21 | -19.3% | / | / | / | -28.1% | /
O=C(N/N=C/c1cccs1)c1cccnc1 | 1.1% | 10.5% | 16.6 | ? | 23.1µM* | -3.5%
CC(C)CN1CCC(=O)N(CCOc2ccccc2)CC1 | -1.1% | 0.0% | 9.1 | ? | 0.5% | 0.0%
CSc1ccccc1NC(=S)N/N=C/c1cccn1Cc1cccc(C)c1 | 7.3% | ? | 45.5 | ? | 10.1% | 24.5%
O=C(CN1C(=O)NC2(CCCCC2)C1=O)NCc1ccc2c(c1)OCO2 | -8.1% | 0.5% | -11.7 | -2.4% | 13.4% | 3.6%
COC(=O)c1cc2occc2n1CC(=O)Nc1cc(OC)cc(OC)c1 | -7.9% | -7.3% | -51.9* | 12.6% | -2.8% | 0.0%
CC(C)(C)c1ccccc1NC(=O)c1ccc(-n2cncn2)c([N+](=O)[O-])c1 | -22.1% | 13.1% | -6.7 | 1.4% | -21.2% | 13.0%
COc1ccc(OCCN2C(=O)c3cccc(N)c3C2=O)cc1 | 0.0% | -5.9% | 39.1 | ? | -14.9% | -5.9%
COc1cccc(-n2nc(-c3ccnn3-c3cccc(Cl)c3)c(=O)n(C)c2=O)c1 | 23.1µM* | -3.6% | ? | -2.7% | 16.4µM* | -0.1%
CC(=O)N1CCc2c(sc(NC(=O)CSc3ccc(F)cc3)c2-c2nc3ccccc3s2)C1 | 11.6µM* | / | / | / | 9.2µM* | /
COc1ccc2sc(-c3ccc(S(C)(=O)=O)cc3)c(C(=O)NCCc3c[nH]c4ccccc34)c2c1 | 20.6µM* | -11.5% | 13.2 | 18.3µM* | 16.4µM* | -1.2%
CCOC(=O)/C(C#N)=N/Nc1ccccc1C#N | 8.2µM* | -3.8% | 48.0 | -9.6% | 20.6µM* | -2.2%
COC(=O)C1CCN(C(=O)COC(=O)C2CCN(S(=O)(=O)c3c(Cl)cccc3Cl)CC2)CC1 | 2.1% | 0.5% | 6.3 | -2.1% | -3.4% | 1.5%
COc1ccc(C)cc1S(=O)(=O)N1CCCC(C(=O)N2CCN(c3ccccc3F)CC2)C1 (stereo not drawn) | ? | -20.3% | -7.1 | ? | 23.1µM* | -29.2%
Cc1cc(F)ccc1S(=O)(=O)N1CCCOC1CNC(=O)C(=O)NC1CCCCC1 (stereo not drawn) | -10.7% | -2.8% | -17.3 | 0.9% | -13.1% | -2.2%
CC1CCN(c2nc3ccccc3nc2C(F)(F)F)CC1 | -16.7% | / | / | / | -9.4% | /
COc1ccc(CC(=O)Nc2cc(S(=O)(=O)Nc3ccc(OC)cc3)ccc2OC)cc1 | 20.6µM* | -12.5% | 0.0 | ? | 20.6µM* | -2.5%
O=C(CSc1n[nH]c(-c2ccccc2Br)n1)NCCN1C(=O)CSC1=O | 9.6% | 13.0% | 0.0 | 19.8% | 4.4% | 2.7%
OCC1OC(n2cnc3c(=S)nc[nH]c32)CC1O (stereo not drawn) | 1.3% | -17.8% | 14.7 | / | -10.0% | ?
SMILES | DT40 TDP1 CPT | HT1080-NT tox | IL-1B inflam inh | ELG1 repair inh | TDP1 cell noCPT | HT1080 IDH1KD tx
CC(C)(C)OC(=O)CNC(=O)c1nc[nH]c1C(=O)NCC(=O)OC(C)(C)C | -24.6% | -2.2% | 9.5 | -2.3% | ? | ?
COc1cccc(CNC(=O)c2sc3ncccc3c2-n2c(C)ccc2C)c1OC | 10.3µM* | / | / | / | 13µM* | /
CC(/C=C1\SC(=S)N(NC(=O)c2ccc(C)cc2)C1=O)=C\c1ccccc1 | -18.5% | -8.6% | -12.7 | -2.9% | ? | -13.1%
O=C(Nc1nc(-c2ccc(Cl)s2)cs1)c1cccs1 | 23.1µM* | ? | -83.6* | -3.1% | 18.4µM* | ?
COc1ccccc1/C=C/c1onc(C)c1S(=O)(=O)N1CCC(C(=O)N2CCC(C)CC2)CC1 | 20.6µM* | / | / | / | 16.4µM* | /
CC(C)(C)OC(=O)NCCCCCNC(=O)c1[nH]cnc1C(=O)Nc1ccc(Cl)cc1 | ? | ? | ? | 20.6µM* | 14.6µM* | ?
Cn1cc(-c2nc3cnc(N4CCNCC4)nc3n(Cc3ccc(F)cc3)c2=O)c2ccccc21 | 5.17µM* | / | / | / | 7.31µM* | /
CCCNC(=O)COc1coc(CN2CCN(c3ccccc3OC)CC2)cc1=O | 2.6% | 0.8% | 8.0 | -1.0% | -0.6% | -0.2%
Cc1ccc(-c2nc3ncccn3c2Nc2ccc3c(c2)OCO3)o1 | ? | 1.9% | -8.3 | -1.7% | -28.8% | 3.8%
COc1ccc(N(CC(=O)Nc2cc(C)ccc2C)S(=O)(=O)c2ccccc2[N+](=O)[O-])c(OC)c1 | ? | -18.2% | 0.0 | -0.9% | 11.6µM* | -13.2%
Cc1ccc(C(C(=O)NCC2CCCO2)N(C(=O)c2snc(C(N)=O)c2N)c2ccc(F)cc2)o1 (stereo not drawn) | -16.9% | 5.4% | -1.7 | -2.0% | ? | 1.0%
CCN(Cc1nc2cc(Cl)ccc2c(=O)[nH]1)C(=O)c1cccc(OCc2c(C)noc2C)c1 | -22.7% | -18.3% | 0.0 | ? | -14.1% | -13.5%
C[C@@H]1CCCCCCCCC(=O)OCCN[C@H](C)CCCCCCCCC(=O)OCCN[C@H](C)CCCCCCCCC(=O)OCCN1 | 13µM* | -26.2% | -58.6* | 7.2% | 20.6µM* | -23.9%
Cc1noc(C)c1COC(=O)c1csc2c1CCC(C)C2 (stereo not drawn) | -29.4% | 0.3% | 49.9 | ? | -25.5% | 0.0%
Cc1c(C(=O)O)cnc2c([N+](=O)[O-])cnn12 | 10.3µM* | 11.0% | 26.7 | 1.3% | 18.4µM* | 3.7%
CCCC(c1nnnn1C(C)(C)C)N1CCN(C(=O)c2ccco2)CC1 (stereo not drawn) | 14.3% | -1.1% | -3.3 | -13.1% | -19.9% | 2.3%
Cc1cc(C)c(C(=O)c2ccccc2C(=O)O)c(C)c1 | -7.2% | 3.7% | -1.2 | / | ? | -3.5%
CCc1c(C)nc(N2CCN(c3ccc(Cl)cc3)CC2)[nH]c1=O | ? | 28.7% | -14.2 | -10.7% | ? | 32.4%
COC(=O)Cn1c(CN2CCOCC2)nc2c1c(=O)n(C)c(=O)n2C | 7.5% | 1.1% | 20.9 | 17.3% | -8.4% | 13.3%
COc1ccc(-c2csc3ncnc(N4CCN(S(=O)(=O)c5ccc(C)cc5)CC4)c23)cc1 | ? | -3.1% | 49.8 | 20.6µM* | 14.6µM* | -14.4%
Cc1c(Cl)c([N+](=O)[O-])nn1CCCC(=O)N1CCN(c2ccccc2)CC1 | 14.6µM* | 3.7% | -6.6 | -19.6% | -16.1% | 3.7%
COc1ccc(N2CC(NC(=O)C(=O)c3c[nH]c4ccccc34)CC2=O)cc1 (stereo not drawn) | -6.0% | / | / | / | -27.4% | /
O=C(Cc1ccccc1)N[C@@H](Cc1ccccc1)c1nc2ccccc2[nH]1 | ? | 2.0% | -8.3 | ? | 23.1µM* | -0.8%

Screening results: PubChem BioAssay, National Center for Advancing Translational Sciences (NCATS)
